Measurements reported in the supplement of paper PMC11732987, “Enantioselective OTUD7B fragment discovery through chemoproteomics screening and high-throughput optimisation” (Communications Chemistry, 2025).

Columns and labels:
Assay in all cases: log2 ratio of Biotin-Ahx-Ub-VS probe labelling (fragment/DMSO); higher = less target engagement (more negative = stronger competition), active = hit call of the paper (q ≤ 0.05, log2 ratio ≤ -1)
Settings in all cases: compound concentration: 200 uM; treatment time: 3 h
ALG13 = molecular target: T1, ALG13 (UniProt Q9NP73)
T1 sequence (whole entry): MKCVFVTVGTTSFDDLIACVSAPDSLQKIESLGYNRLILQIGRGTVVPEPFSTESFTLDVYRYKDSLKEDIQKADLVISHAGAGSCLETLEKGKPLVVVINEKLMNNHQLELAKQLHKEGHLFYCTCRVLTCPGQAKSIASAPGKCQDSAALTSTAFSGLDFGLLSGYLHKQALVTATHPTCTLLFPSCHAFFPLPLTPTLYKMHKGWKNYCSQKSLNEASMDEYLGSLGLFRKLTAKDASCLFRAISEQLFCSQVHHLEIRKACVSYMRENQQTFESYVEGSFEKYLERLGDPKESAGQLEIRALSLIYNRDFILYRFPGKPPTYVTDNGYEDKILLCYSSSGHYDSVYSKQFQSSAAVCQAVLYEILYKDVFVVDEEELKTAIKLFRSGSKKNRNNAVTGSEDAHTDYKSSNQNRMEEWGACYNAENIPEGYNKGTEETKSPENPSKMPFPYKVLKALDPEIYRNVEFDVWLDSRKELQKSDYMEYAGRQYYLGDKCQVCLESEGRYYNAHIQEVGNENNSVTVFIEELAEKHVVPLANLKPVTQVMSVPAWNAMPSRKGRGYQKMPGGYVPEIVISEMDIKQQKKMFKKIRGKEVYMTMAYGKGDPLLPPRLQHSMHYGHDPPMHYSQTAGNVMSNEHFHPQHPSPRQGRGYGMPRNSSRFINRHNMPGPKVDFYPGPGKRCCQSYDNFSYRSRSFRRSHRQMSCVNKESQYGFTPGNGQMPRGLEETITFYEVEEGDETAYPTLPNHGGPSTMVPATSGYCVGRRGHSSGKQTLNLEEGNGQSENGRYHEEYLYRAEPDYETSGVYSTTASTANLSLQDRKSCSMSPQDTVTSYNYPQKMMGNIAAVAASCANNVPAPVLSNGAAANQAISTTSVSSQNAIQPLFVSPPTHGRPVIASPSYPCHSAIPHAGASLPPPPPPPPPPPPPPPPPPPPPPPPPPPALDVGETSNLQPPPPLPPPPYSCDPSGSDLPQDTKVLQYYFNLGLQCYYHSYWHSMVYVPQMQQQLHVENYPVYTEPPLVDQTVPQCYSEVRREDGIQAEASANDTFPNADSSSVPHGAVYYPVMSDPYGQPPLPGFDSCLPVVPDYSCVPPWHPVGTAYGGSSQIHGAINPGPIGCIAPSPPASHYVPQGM
How it was run: (§1)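 In triplicate, 495 µg of HEK293T lysate per sample was incubated with fragment at 200 µM or vehicle for 3 h. Biotin-Ahx-Ub-VS was then added to 0.5 µM final for 1 h, and labelled DUBs were captured with NeutrAvidin, digested with LysC and trypsin, and measured by diaPASEF LC-MS/MS. Data are average log2 fragment/vehicle ratios by unpaired t-test from global-median-normalised Spectronaut label-free quantities, restricted to proteins with ≥2 unique peptides.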

ATXN3 = ATXN3 (UniProt P54252)
How it was run: as §1

BAP1 = molecular target: T2, BAP1 (UniProt Q92560)
T2 sequence (whole entry): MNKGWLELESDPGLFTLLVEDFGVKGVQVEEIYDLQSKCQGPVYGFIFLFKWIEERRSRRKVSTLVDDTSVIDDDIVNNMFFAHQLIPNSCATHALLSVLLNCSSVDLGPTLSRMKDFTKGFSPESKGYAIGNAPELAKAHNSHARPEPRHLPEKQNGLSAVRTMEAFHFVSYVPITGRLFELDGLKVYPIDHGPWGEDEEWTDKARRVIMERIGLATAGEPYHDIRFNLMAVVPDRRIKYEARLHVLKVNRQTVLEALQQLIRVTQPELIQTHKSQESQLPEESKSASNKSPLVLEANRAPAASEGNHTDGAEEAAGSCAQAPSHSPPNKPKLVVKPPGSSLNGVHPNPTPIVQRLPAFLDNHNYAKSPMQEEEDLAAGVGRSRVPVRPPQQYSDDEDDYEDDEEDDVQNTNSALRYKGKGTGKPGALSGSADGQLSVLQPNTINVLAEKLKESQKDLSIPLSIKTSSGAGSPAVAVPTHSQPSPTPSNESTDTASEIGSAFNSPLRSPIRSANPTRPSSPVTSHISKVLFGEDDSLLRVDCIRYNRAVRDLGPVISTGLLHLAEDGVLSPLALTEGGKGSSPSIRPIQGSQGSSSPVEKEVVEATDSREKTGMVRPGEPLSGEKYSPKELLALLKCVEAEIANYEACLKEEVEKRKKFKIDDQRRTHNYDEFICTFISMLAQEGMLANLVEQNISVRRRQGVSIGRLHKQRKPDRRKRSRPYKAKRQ
How it was run: as §1

EIF3F = EIF3F (UniProt O00303)
How it was run: as §1

EIF3H = EIF3H (UniProt O15372)
How it was run: as §1

FAM105A = molecular target: T3, FAM105A (UniProt Q9NUU6)
T3 sequence (whole entry): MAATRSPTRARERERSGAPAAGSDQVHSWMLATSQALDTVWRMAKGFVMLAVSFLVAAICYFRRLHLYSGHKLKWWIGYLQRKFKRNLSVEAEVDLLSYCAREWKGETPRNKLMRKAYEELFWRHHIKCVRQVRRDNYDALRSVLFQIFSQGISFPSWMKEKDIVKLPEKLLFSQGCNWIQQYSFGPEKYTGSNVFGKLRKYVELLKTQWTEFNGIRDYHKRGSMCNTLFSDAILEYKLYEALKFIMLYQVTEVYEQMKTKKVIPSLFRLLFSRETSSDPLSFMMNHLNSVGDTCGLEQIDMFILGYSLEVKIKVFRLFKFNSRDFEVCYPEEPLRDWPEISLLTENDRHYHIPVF
How it was run: as §1

OTUB1 = OTUB1 (UniProt Q96FW1)
How it was run: as §1

OTUD4 = molecular target: T4, OTUD4 (UniProt Q01804)
T4 sequence (whole entry): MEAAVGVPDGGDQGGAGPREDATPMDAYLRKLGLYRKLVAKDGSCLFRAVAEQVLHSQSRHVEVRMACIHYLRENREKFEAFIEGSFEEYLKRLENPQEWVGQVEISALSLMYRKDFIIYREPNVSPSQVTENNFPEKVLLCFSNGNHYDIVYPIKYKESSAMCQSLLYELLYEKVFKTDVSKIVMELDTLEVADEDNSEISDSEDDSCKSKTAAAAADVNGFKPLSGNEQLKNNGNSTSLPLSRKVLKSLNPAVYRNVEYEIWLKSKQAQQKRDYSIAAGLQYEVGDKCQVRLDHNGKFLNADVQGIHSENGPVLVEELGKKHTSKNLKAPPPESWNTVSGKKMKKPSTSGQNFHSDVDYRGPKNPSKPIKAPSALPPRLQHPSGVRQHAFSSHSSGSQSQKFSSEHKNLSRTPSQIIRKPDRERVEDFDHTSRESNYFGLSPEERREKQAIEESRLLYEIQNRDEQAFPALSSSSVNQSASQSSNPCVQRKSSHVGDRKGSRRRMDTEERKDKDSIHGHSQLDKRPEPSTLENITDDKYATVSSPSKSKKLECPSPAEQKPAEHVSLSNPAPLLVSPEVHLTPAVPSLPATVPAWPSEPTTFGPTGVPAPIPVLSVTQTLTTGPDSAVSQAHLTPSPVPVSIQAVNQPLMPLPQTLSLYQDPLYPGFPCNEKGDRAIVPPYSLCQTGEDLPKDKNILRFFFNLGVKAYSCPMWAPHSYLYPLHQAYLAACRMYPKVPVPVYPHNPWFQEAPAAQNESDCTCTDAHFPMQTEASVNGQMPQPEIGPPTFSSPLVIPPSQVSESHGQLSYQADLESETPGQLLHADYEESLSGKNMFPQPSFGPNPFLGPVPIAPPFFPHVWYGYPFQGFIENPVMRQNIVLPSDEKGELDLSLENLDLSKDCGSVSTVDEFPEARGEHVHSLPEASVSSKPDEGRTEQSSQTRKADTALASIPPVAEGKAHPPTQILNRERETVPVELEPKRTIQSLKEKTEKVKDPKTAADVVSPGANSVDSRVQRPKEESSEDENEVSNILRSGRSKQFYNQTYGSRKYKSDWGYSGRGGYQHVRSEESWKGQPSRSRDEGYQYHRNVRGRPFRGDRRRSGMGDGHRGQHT
How it was run: as §1

OTUD5 = molecular target: T5, OTUD5 (UniProt Q96G74)
T5 sequence (whole entry): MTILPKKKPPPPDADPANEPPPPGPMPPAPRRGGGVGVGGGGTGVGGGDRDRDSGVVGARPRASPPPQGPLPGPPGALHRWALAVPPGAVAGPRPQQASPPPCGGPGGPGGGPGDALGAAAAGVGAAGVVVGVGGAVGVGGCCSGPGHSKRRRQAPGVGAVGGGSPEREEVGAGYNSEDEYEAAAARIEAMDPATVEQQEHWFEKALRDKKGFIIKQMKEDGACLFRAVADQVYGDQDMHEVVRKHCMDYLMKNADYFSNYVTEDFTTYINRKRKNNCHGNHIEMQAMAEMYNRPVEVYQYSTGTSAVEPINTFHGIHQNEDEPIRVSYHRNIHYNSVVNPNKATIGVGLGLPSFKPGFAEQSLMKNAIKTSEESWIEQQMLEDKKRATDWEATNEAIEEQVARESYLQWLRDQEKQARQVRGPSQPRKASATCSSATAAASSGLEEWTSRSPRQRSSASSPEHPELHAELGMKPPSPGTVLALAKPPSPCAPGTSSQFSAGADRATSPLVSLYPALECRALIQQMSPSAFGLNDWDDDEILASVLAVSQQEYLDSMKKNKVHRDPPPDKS
How it was run: as §1

Measured: log2 ratio of Biotin-Ahx-Ub-VS probe labelling

Sequence of ATXN3 (P54252 whole entry): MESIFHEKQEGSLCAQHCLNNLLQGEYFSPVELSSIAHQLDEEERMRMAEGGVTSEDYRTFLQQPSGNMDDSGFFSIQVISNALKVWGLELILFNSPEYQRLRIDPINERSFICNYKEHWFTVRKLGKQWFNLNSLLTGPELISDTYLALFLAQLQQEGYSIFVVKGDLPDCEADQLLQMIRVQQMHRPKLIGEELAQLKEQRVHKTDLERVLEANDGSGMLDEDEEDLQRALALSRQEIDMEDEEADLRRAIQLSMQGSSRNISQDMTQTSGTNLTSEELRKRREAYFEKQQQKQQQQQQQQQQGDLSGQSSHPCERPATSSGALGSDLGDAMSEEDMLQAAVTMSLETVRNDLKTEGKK
Sequence of EIF3H (O15372 whole entry): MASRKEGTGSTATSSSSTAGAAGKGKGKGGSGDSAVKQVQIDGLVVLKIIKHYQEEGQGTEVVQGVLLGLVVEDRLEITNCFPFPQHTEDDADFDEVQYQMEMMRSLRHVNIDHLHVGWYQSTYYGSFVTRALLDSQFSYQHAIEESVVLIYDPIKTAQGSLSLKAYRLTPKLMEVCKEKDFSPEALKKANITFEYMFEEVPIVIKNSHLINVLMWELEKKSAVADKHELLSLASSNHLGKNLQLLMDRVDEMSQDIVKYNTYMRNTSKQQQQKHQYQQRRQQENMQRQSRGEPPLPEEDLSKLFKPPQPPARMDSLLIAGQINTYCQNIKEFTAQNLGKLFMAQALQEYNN
Sequence of EIF3F (O00303 whole entry): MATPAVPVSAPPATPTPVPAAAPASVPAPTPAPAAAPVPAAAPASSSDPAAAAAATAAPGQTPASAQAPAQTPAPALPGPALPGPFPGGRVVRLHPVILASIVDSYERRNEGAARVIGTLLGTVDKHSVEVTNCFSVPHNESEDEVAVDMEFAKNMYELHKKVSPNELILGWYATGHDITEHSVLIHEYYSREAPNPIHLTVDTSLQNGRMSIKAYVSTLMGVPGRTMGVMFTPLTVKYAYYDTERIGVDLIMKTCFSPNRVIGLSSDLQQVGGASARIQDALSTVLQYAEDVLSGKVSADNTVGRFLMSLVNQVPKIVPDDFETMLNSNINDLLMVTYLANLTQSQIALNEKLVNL
Sequence of OTUB1 (Q96FW1 whole entry): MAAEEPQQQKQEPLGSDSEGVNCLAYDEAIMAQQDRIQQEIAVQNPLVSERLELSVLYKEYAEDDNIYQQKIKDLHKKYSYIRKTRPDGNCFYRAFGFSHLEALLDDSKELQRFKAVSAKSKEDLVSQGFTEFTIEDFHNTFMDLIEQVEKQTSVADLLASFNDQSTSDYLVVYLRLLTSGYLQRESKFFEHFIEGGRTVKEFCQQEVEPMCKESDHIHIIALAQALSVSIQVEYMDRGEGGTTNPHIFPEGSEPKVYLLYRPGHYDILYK

O=C(CCl)NCCC1COCCO1 (centres undefined)
active: BAP1 -1.01
inactive: ALG13 -0.267 | ATXN3 -0.282 | EIF3F -0.44 | EIF3H 0.24 | FAM105A -0.278 | OTUB1 -0.233 | OTUD4 -0.214 | OTUD5 -0.165
